The results in this text go back to PubChem BioAssay (Tox21).

Several values for one entry are separate records, joined by “and”; a condition that tells them apart may be missing. Identical values can stand only once. Inconclusive results are not listed. Some structures have more than one record in an assay (separate samples or runs), and their calls can disagree. Activity calls are given as the source filed them. Unless noted, the call rests on the fitted dose curve; in most records, active means well fitted curve in the direction sought with a large enough effect in the repeat runs; inconclusive means weak or mixed curves; inactive means no such curve, though single readings can be large; an effect the other way counts as inactive or inconclusive.

Assay [1] is described as follows: qHTS assay to identify small molecule antagonists of the glucocorticoid receptor (GR) signaling pathway - cell viability counter screen (AID 720693; further: nearly all actives have a fitted effect of over 55% in size). (In general: Quantitative high-throughput screening tests each substance at several concentrations.)
Assay [2] is described as follows: qHTS assay for identifying genotoxic compounds that show differential cytotoxicity against isogenic chicken DT40 cell lines with known DNA damage response pathways - Rev3 mutant cell line (AID 743014). Further: nearly all actives have a fitted effect of over 55% in size. Further: potency means the concentration at half of the fitted maximal effect.
Assay [3] can be described thus: qHTS assay for identifying genotoxic compounds that show differential cytotoxicity against isogenic chicken DT40 cell lines with known DNA damage response pathways - Rad54/Ku70 mutant cell line (AID 743015). Further: nearly all actives have a fitted effect of over 60% in size. Further: potency means the concentration at half of the fitted maximal effect.
The nature of assay [4]: qHTS assay to identify small molecule antagonists of the androgen receptor (AR) signaling pathway - cell viability counter screen (AID 743033; further: nearly all actives have a fitted effect of over 45% in size).
Assay [5] can be described thus: qHTS assay to identify small molecule antagonists of the androgen receptor (AR) signaling pathway using the MDA cell line - cell viability counter screen (AID 743041; further: nearly all actives have a fitted effect of over 45% in size). The procedure, abridged:
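Cells were plated at 3,000 per well and left 5 h. Compounds in DMSO were then pinned in, followed by R1881. After 16 h at 37C, CellTiter-Fluor fluorescence gave viability.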

The nature of assay [6]: qHTS assay for identifying genotoxic compounds that show differential cytotoxicity against isogenic chicken DT40 cell lines with known DNA damage response pathways - wild type cell line (AID 743012). Further: nearly all actives have a fitted effect of over 60% in size. Further: potency means the concentration at half of the fitted maximal effect. The essentials:
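Wild type DT40, 300 cells/well, ~0.5 h settle at 37 C/5% CO2; compounds in DMSO added by pintool; 40 h at 37 C/5% CO2; CellTiter-Glo, 30 min RT; luminescence.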

Assay [7] addresses Androgen receptor (Homo sapiens) (UniProt P10275). Kind of assay: qHTS assay to identify small molecule antagonists of the androgen receptor (AR) signaling pathway (AID 743035; active means well fitted inhibition curve with a large enough effect in the signal ratio in the repeat runs, not every such curve was filed as active; the % refers to the signal ratio). The procedure, abridged:
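Fluorescence from a beta-lactamase FRET substrate (LiveBLAzer B/G, 2 h, room temperature) measured inhibition of R1881-stimulated signaling in GeneBLAzer AR-UAS-bla HEK293 cells exposed to compound for 16 h at 37C.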

Assay [8] shares this target. Kind of assay: qHTS assay to identify small molecule agonists of the androgen receptor (AR) signaling pathway (AID 743036; active means well fitted activation curve with a large enough effect in the signal ratio in the repeat runs, with a control signal flat, not every such curve was filed as active; the % refers to the signal ratio; further: potency means the concentration at half of the fitted maximal effect). The essentials: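 Following a 4 h settling period, AR-UAS-bla HEK293 cells were dosed with compounds for 16 h at 37C. A 2 h room-temperature incubation with LiveBLAzer B/G FRET substrate preceded the fluorescence measurement.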
Assay [9] shares this target. Kind of assay: qHTS assay to identify small molecule agonists of the androgen receptor (AR) signaling pathway using the MDA cell line (AID 743040; further: potency means the concentration at half of the fitted maximal effect; nearly all actives have a fitted effect of over 20% in size). The essentials:
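Cells plated, 5 h at 37C/0% CO2; compound or DMSO pinned; 16 h at 37C; ONE-Glo added; luminescence measured after 30 min at room temperature. Reporter line: MDA-kb2 with MMTV-luciferase responsive to AR and GR.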

Assay [10] has the same target. Description: qHTS assay to identify small molecule antagonists of the androgen receptor (AR) signaling pathway using the MDA cell line (AID 743042; further: nearly all actives have a fitted effect of over 55% in size). The essentials:
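Antagonist mode: compounds plus R1881 agonist added to MDA-kb2 AR-luc cells, incubated 16 h at 37C. Luciferase reporter luminescence quantified, with multiplexed CellTiter-Fluor readout for cell viability.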

Sequence of Androgen receptor (Homo sapiens) (P10275 whole entry, looked up): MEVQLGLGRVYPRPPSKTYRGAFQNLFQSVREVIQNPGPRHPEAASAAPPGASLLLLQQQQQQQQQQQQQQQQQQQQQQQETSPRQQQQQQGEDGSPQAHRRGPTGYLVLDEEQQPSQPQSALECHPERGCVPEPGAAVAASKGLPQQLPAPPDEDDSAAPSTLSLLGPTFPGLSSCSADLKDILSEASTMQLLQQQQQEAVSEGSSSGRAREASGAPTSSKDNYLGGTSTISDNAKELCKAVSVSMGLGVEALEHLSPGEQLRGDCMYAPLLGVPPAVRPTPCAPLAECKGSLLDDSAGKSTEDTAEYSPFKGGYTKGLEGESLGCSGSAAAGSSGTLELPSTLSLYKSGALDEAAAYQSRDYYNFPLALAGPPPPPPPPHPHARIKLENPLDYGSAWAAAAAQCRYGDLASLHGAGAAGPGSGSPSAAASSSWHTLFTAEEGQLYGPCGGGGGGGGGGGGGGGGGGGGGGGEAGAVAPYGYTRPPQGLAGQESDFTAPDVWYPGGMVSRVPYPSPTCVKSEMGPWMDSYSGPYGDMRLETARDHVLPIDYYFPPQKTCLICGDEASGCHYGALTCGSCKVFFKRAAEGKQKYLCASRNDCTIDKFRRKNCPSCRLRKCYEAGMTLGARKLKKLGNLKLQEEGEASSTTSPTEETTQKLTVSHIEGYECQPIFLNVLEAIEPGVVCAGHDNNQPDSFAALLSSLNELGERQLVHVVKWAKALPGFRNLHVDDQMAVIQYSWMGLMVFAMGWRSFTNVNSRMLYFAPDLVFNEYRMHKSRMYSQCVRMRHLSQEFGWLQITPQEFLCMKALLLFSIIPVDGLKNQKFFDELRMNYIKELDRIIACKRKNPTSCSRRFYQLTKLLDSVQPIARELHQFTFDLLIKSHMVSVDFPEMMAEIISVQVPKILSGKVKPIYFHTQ

In the case of `CC(=O)OCc1ccco1`, the outcome in assay [1] and in assay [4] was inactive. Further, in assay [2], the Potency was 27.3 µM (active). For the same molecule, the Potency entry in [3] and in assay [5] was “inactive” throughout.

In the case of `CC(C)OC(=O)COc1ccc(Cl)cc1Cl`, the call in assay [1] and in [4] was inactive. Moreover, the Potency entry in [6], in assay [2], in [3] and in [5] was “inactive” each time.

`C[C@]12CCC(=O)C=C1CC[C@@H]1[C@@H]2[C@@H](O)C[C@@]2(C)[C@H]1CC[C@]2(O)C(=O)CO`: the call in assay [1], in assay [7] and in assay [10] was inactive. The Potency entry in [6], in [2], in assay [3] and in assay [5] was “inactive” throughout. Also, the Potency in [8] is 21.3 nM (active) and 27.8 nM (active); in assay [9] it was 119 nM (active) and 69.3 nM (active).

Consider `CC(C)(C)c1cc(Cc2cc(C(C)(C)C)c(O)c(C(C)(C)C)c2)cc(C(C)(C)C)c1O`, for which the call in [1] and in assay [4] was inactive. Also, the Potency entry in assay [6] is “inactive and 61.1 µM (active)”; in assay [2], 61.1 µM (active); in assay [3] it was “inactive and 54.5 µM (active)”. For the same molecule, in [5], the Potency entry is “inactive”.

`COCCCN`: the molecule was called inactive in assay [1] and in [4]. In addition, the Potency result in [6], in assay [2], in assay [3] and in assay [5] was “inactive” in each case.

For `CC(C)CC(C)O` (stereo unspecified), the outcome in [1] and in [4] was inactive. In addition, the Potency result in [6], in assay [3] and in assay [5] was “inactive” each time. Besides, the Potency result in [2] is “inactive and 61.1 µM (active)”.

Take `NCCCCCCN`: the molecule was classed as inactive in [1] and in [4]. Further, the Potency entry in assay [6], in assay [2], in [3] and in assay [5] was “inactive” each time.

For the molecule `CC(C)OP(=O)(CP(=O)(OC(C)C)OC(C)C)OC(C)C`, the outcome in assay [1] and in assay [4] was inactive. The Potency result in [2], in assay [3] and in assay [5] was “inactive” throughout.

As for `COC(=O)CCCC(=O)OC`, the molecule was classed as inactive in assay [1] and in assay [4]. In addition, the Potency result in assay [6], in [2], in assay [3] and in [5] was “inactive” throughout.

On to `Nc1nc(N)nc(-c2ccccc2)n1`, for which the result in assay [1] and in [4] was inactive. Besides, the Potency result in assay [6], in assay [2], in [3] and in [5] was “inactive” each time.

Regarding `CN(C)CCOC(=O)COc1ccc(Cl)cc1`, the call in assay [1] and in [4] was inactive. Further, the Potency result in assay [6], in [2], in [3] and in assay [5] was “inactive” each time.

Turning to `c1ccc2c(c1)Cc1ccccc1-2`, the molecule was classed as inactive in assay [1] and in assay [4]. Moreover, the Potency entry in assay [6] and in assay [5] was “inactive” each time. The Potency result was “inactive and 61.1 µM (active)” in assay [2]; “inactive and 61.1 µM (active)” in [3].

On to `CNC(=O)Oc1ccc2c(c1)[C@]1(C)CCN(C)[C@@H]1N2C`, for which the result in assay [1] and in [4] was inactive. Besides, the Potency result in [6], in assay [3] and in [5] was “inactive” in each case. In addition, the Potency entry in [2] was “inactive and 48.6 µM (active)”.

For `CCc1ccccc1CC`, the outcome in assay [1] and in assay [4] was inactive. Also, the Potency result in assay [6], in assay [2], in [3] and in assay [5] was “inactive” throughout.

In the case of `CCOC(=O)n1ccn(C)c1=S`, the outcome in [1] and in assay [4] was inactive. Besides, the Potency entry in assay [6] and in [5] was “inactive” in each case.

On to `Cc1ccc(S(=O)(=O)N=C=O)cc1`, for which the molecule was classed as inactive in assay [1] and in [4]. The Potency entry in assay [6], in assay [2], in assay [3] and in assay [5] was “inactive” in each case.

`O=C(OCC1CCC2OC2C1)C1CCC2OC2C1` (stereo unspecified): the molecule was classed as inactive in [1] and in [4]. Further, the Potency in assay [2] is 10.1 µM (active) and 9.69 µM (active). Further, the Potency result in assay [3] and in assay [5] was “inactive” throughout.

For `CC(=O)OCCOC(C)=O`, the outcome in assay [1] and in assay [4] was inactive. For the same molecule, the Potency entry in [6], in assay [2], in assay [3] and in assay [5] was “inactive” in each case.

In the case of `CCCCC(C=O)CC` (stereo unspecified), the result in assay [1] and in assay [4] was inactive. The Potency entry in [6], in assay [2], in assay [3] and in assay [5] was “inactive” throughout.

As to `CCCCCCCCCCN`, the molecule was called inactive in assay [1] and in assay [4]. In addition, the Potency entry in assay [6], in assay [2], in assay [3] and in assay [5] was “inactive” throughout.

Turning to `CC1(C)OC[C@@H]2O[C@@]3(C(=O)O)OC(C)(C)O[C@H]3[C@@H]2O1`, the call in assay [1] and in assay [4] was inactive. For the same molecule, the Potency entry in assay [6], in assay [2], in assay [3] and in assay [5] was “inactive” in each case.

With `Nc1ccc(Cl)c(N)c1`, the call in assay [1] and in assay [4] was inactive. Besides, the Potency entry in assay [6], in [2] and in assay [5] was “inactive” throughout.

For `c1ccc(Oc2ccccc2)cc1`, the molecule was classed as inactive in [1] and in assay [4]. Moreover, the Potency entry in [6], in assay [2], in [3] and in [5] was “inactive” throughout.

Take `CC1(C)CC(N)CC(C)(CN)C1` (stereo unspecified): the outcome in [1] and in assay [4] was inactive. In addition, the Potency entry in [6], in [3] and in assay [5] was “inactive” in each case. For the same molecule, the Potency result in assay [2] is “inactive and 54.5 µM (active)”.

In the case of `OC1C(O)C(O)C(O)C(O)C1O` (stereo unspecified), the molecule was classed as inactive in assay [1] and in assay [4]. The Potency result in assay [6], in assay [2], in [3] and in assay [5] was “inactive” each time.

Turning to `CCNc1cccc(C)c1`, the outcome in assay [1] and in [4] was inactive. For the same molecule, the Potency result in assay [6], in [2], in assay [3] and in assay [5] was “inactive” throughout.

As to `CNC(=S)N(C)C`, the outcome in [1] and in assay [4] was inactive. Also, the Potency entry in assay [6], in [2], in assay [3] and in [5] was “inactive” each time.

On to `C=CC(C)CCCC(C)(C)O` (stereo unspecified), for which the outcome in [1] and in assay [4] was inactive. Besides, the Potency result in [6], in assay [3] and in assay [5] was “inactive” in each case. Moreover, in assay [2], the Potency result was “inactive and 61.1 µM (active)”.

As to `O=[N+]([O-])c1ccc2nc[nH]c2c1`, the molecule was classed as inactive in assay [1] and in assay [4]. Besides, the Potency entry in [6], in [2], in assay [3] and in [5] was “inactive” throughout.

With `C[C@]12CC[C@@H]3c4ccc(O)cc4CC[C@H]3[C@@H]1C[C@@H](O)[C@@H]2O`, the result in assay [1] and in assay [4] was inactive. In assay [5], the Potency entry was “inactive”.

Turning to `CCCCCCC=O`, the outcome in assay [1] and in [4] was inactive. For the same molecule, the Potency entry in assay [6] was “inactive and 48.6 µM (active)”; in [2], “inactive and 43.3 µM (active)”; in [3], “inactive and 43.3 µM (active)”. Moreover, the Potency result in [5] was “inactive”.

For the molecule `N[C@H](Cc1c[nH]c2ccccc12)C(=O)O`, the molecule was classed as inactive in assay [1] and in assay [4]. The Potency result in assay [6], in assay [2], in assay [3] and in assay [5] was “inactive” in each case.
